ASM inhibitor = blocks human secretory acid sphingomyelinase; AID 504937; placental ASM, HMU-PC fluorogenic substrate, 60 min; P17405; hit rate 0.006% among 340,000; Potency, µM (highest dose often 57.5 µM), inactives show top-dose activity change, negative = inhibition, most hits filed as inhibitors; further: potency means the concentration at half of the fitted maximal effect
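Fluorescence read-out (Ex 386 nm, Em 447 nm) after stopping the reaction at pH 10. Enzyme: ASM from human placenta; substrate HMU-PC0, 9 uM final; 60 min, 37 °C. Compound preincubation 10 min, ambient temperature.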
gsp antagonist = antagonists of gsp mutant (McCune-Albright syndrome); gsp-mutant cells, cAMP HTRF, 30 min; Potency, µM (top dose mostly 76.9 µM), without a hit: at the top dose activity change, negative = inhibition, hits mostly inhibitors; hit rate 0.4% among 340,000; AID 624288; calls by dose curve; cell line not stated here;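 further: intracellular cAMP measured with PDE inhibitor Ro 20-1724 present during compound exposure; potency means the concentration at half of the fitted maximal effect; on the % scale 0 is the no-effect control and ±100 the full control effect; nearly all actives have a fitted effect of over 65% in size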
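HTRF cAMP measurement after 30 min RT detection following 30 min, 37C compound treatment alongside […] (added as 300 uM solution) in G418-selected cells seeded at 2000/well and grown 16–24 h.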
BCR signal inh = inhibitors of chronic active B-cell receptor signaling | ABC-DLBCL IkBa-CBG/CBR reporter, luminescence ratio, 4 h | Potency, µM (titrated, usually from 46.1 µM), for the others: at the top dose activity change, negative = inhibition, usual class: inhibitors | hit rate 0.05% among 340,000; active means well fitted inhibition curve with a large enough effect in the signal ratio, with a control signal flat, not every such curve was filed as active; inconclusive means small, poorly fitted or top-dose-only effect, or effect the other way, or a change in a side signal; the % refers to the signal ratio;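 further: potency means the concentration at half of the fitted maximal effect; plate controls were basal doxycycline-induced cells for no effect and cells given 10 µM MG132 for full effect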
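TMD8 ABC-DLBCL cells carrying doxycycline-inducible green luciferase fused to IkappaBalpha plus unfused red luciferase were exposed to compounds (up to 46 uM) for 4 hrs at 37C. Activity came from the overlap-corrected green/red luminescence ratio.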
gsp agonist = gsp mutant agonism; gsp mutant cells, cAMP HTRF, 30 min; Potency, µM (highest dose often 76.9 µM), for the others: top-dose activation (cAMP increase), actives largely listed as activators; hit rate 0.13% among 340,000; active means well fitted activation curve with a large enough effect; inconclusive means small, poorly fitted or top-dose-only effect, or another doubt; inactive means no such curve, though single readings can be large or run the other way; cell line not stated here;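 further: phosphodiesterase inhibitor Ro 20-1724 added with compounds to block cAMP breakdown; potency means the concentration at half of the fitted maximal effect; nearly all actives have a fitted effect of over 60% in size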
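Cells in DMEM/10% FBS with G418 were pretreated with compounds in DMSO plus […] (300 uM stock) for 30 min at 37C. cAMP was measured by HTRF (cAMP-d2 plus anti-cAMP antibody-K) after 30 min at room temperature.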
MBNL1 CUG block = inhibitors of human MBNL1 binding to CUG repeat RNA. TR-FRET MBNL1-His/biotin-(CUG)12 binding, 665/545 ratio. Potency, µM (titrated, usually from 57.5 µM), without a hit: at the top dose activity change, negative = inhibition, most hits filed as inhibitors. hit rate 0.036% among 280,000. AID 2675; active means well fitted inhibition curve with a large enough effect in the signal ratio, with a control signal flat, not every such curve was filed as active; inconclusive means small, poorly fitted or top-dose-only effect, or effect the other way, or a change in a side signal; inactive means no such curve, though single readings can be large or run the other way; the % refers to the signal ratio; further: potency means the concentration at half of the fitted maximal effect; on the % scale 0 is the no-effect control and ±100 the full control effect
Target sequence (Q9NR56 whole entry, looked up): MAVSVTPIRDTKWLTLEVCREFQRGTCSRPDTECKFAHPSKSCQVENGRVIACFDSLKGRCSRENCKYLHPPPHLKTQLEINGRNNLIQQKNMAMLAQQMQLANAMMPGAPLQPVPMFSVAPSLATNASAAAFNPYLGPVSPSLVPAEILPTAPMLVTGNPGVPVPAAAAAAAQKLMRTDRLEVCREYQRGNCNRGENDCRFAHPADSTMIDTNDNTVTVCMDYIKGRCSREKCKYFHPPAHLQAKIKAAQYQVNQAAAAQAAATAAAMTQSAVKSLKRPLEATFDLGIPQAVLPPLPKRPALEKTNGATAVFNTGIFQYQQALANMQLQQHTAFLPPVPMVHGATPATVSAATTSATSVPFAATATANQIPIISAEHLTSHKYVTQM
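Ratiometric TR-FRET (665 over 545 nm, excitation 340 nm) tracks disruption of MBNL1-His/biotin-(CUG)12 complex after 60 min at room temperature, with compounds at 92 nM to 58 uM final.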
MBNL1-CUG FRET = MBNL1-poly(CUG) RNA binding inhibition confirmed. shares compounds with MBNL1 CUG block. TR-FRET MBNL1-His / biotin-(CUG)12 binding, 60 min. Potency, µM (titrated, usually from 57.6 µM), for the others: at the highest dose activity change, negative = inhibition, actives largely listed as inhibitors. hit rate 50% among 140
MBNL1 AlphaScrn = confirmation of MBNL1-(CUG)12 RNA binding inhibitors, orthogonal format; shares compounds with MBNL1 CUG block; hit rate 30% among 140; AlphaScreen MBNL1-His / biotin-(CUG)12 binding; Potency, µM (top dose mostly 57.7 µM), inactives show top-dose activity, negative = inhibition, actives largely listed as inhibitors
Menin-MLL HTRF = hit in HTRF counterscreen for MBNL1-poly(CUG) binding inhibitors; shares compounds with MBNL1 CUG block; His-Menin/biotin-MLL peptide TR-FRET counterscreen; Potency, µM (highest dose often 57.6 µM), inactives show top-dose activity, negative = inhibition, hits mostly inhibitors; hit rate 20% among 120; AID 651843
Numbers without * were called inactive; ? = inconclusive; . = no result shown; [ ] = dose if it differs, or a comment. In the library only some 0.62% were active in any assay of this set; here they are far more common. Unless noted, the call rests on the fitted dose curve; in most records, active means well fitted curve in the direction sought with a large enough effect; inconclusive means small, poorly fitted or top-dose-only effect, or another doubt; inactive means no such curve, though single readings can be large; an effect the other way counts as inactive or inconclusive.

SMILES	ASM inhibitor	gsp antagonist	BCR signal inh	gsp agonist	MBNL1 CUG block	MBNL1-CUG FRET	MBNL1 AlphaScrn	Menin-MLL HTRF
C(=N\Nc1nc(-c2ccccc2)cs1)/c1ccncc1	-6%	-5%	?	-19%[15.4 µM]	?	.	.	.
COc1cc(C(=O)Nc2ccc3nc(N4CCN(C)CC4)cc(C)c3c2)cc(OC)c1OC	15%	2%	?	?	22µM*	10µM*	-12%	29µM*
COc1cccc(NC(=O)CN(C)C(=O)CCCc2c[nH]c3ccccc23)c1	-1%	-3%	?	?	.	.	.	.
CCCNC(=O)Nc1cc(OC)c(OC)cc1Cc1nccc2cc(OC)c(OC)cc12	1%	6%	?	-41%	25µM*	13µM*	0%	?
Cc1ccc2oc(C(=O)NCCCN3CCOCC3)c(C)c2c1	0%	14%	0%	-5%	-1%	.	.	.
O=C(O)CCCCCCCC(=O)O	-2%	-11%	14%	.	20µM*	?	?	1%
Cc1cc(NC(=O)CSc2nc(CCC3CCCC3)nc3ccccc23)no1	-3%	8%	?	10%	-1%	.	.	.
O=C1CC(c2ccccc2)=C(c2ccccc2)C1c1ccccc1 (stereo not given)	-7%	-8%	.	-38%	.	.	.	.
O=C(CCCN1C(=O)/C(=C/c2cccs2)SC1=S)Nc1cccc(C(=O)O)c1	-5%	-3%	2%	-9%	10%	.	.	.
COc1ccc(CCNC(=O)C2CC(=O)N(c3ccccc3)C2)cc1OC (stereo not given)	0%	18%	3%	-17%	11%	-5%	-2%	1%
Cc1nn(-c2ccccc2)c(C)c1NC(=O)COc1ccc(C#N)cc1	2%	1%	-1%	-1%	-9%	.	.	.
CCO/C=C1/C(=O)N(Cc2ccccc2)C(=O)c2ccccc21	65%	8%	1%	-12%	16µM*	-60%	52µM*	3%
CC1CN(CC(O)COc2ccc(C#N)cc2)CCN1CC(O)COc1ccc(C#N)cc1 (stereo not given)	0%	20%	0%	0%[15.4 µM]	2%	.	.	.
NC(=O)c1ccc(NC(=O)CCN=C2NS(=O)(=O)c3ccccc32)cc1	0%	18%	-12%	-2%	.	.	.	.

Assay outcomes as filed in PubChem BioAssay.
